PubChem BioAssay (Tox21)
Several values for one entry are separate records, joined by “and”; a condition that tells them apart may be missing. Identical values can stand only once. Records with an inconclusive call do not appear. A call without a number means that no potency is given here. Activity calls are given as the source filed them. The call rests on the fitted dose curve; in most records, active means well fitted cell-killing curve with a large enough effect in the repeat runs; inconclusive means weak or mixed curves, or effect the other way; inactive means flat fitted curve, though single readings scatter.

Assays:
[1] = cAMP Responsive Elements (CRE) small molecule antagonists, cell-based qHTS assay: qHTS cell viability counter screen (AID 2060913); details: CRE-bla HEK293T viability, CellTiter-Glo luminescence, 5 h; series mostly up to 92.4 µM; further: nearly all actives have a fitted effect of over 40% in size
Procedure, shortened: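 Steps: cells plated and held 18 hrs at 37 C/5% CO2; compounds and NKH477 (0.25 uM final) added; 3 hrs incubation; reporter substrate read; CellTiter-Glo added to measure cytotoxicity by luminescence.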

[2] = cAMP Responsive Elements (CRE) small molecule agonists, cell-based qHTS assay: qHTS cell viability counter screen (AID 2060914); details: CRE-bla HEK293T viability, CellTiter-Glo luminescence, 5 h; series mostly up to 92.4 µM; further: nearly all actives have a fitted effect of over 50% in size
Procedure, shortened: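 In the same wells as the reporter read, viability of CRE-bla HEK 293T cells was quantified by CellTiter-Glo luminescence after a 3 h compound exposure.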
Potency means the concentration at half of the fitted maximal effect.

Structure (SMILES)	Potency [1]	Potency [2]	viability change, negative = cytotoxic [1]	activity change, negative = cytotoxicity [2]
CC(C)CCCCCCCCCCCCCCC(=O)O	inactive	inactive		
Cn1c(=O)[nH]c2ncn(C)c2c1=O	inactive	inactive		
CC(C)CCOC(=O)c1ccc(N(C)C)cc1	inactive	inactive		
CC(C)CCCCCCc1ccc(O)cc1	55.4 µM (active) and 27.3 µM (active)	55.4 µM (active) and 30.6 µM (active)		
COc1cc(OC)c(C(=O)CCCN2CCCC2)c(OC)c1	inactive	inactive		
C1=COCCC1	inactive	inactive		
COc1cc(C=O)ccc1O	inactive	inactive		
Cc1ccc2nc(-c3ccc(N)cc3)sc2c1S(=O)(=O)O	inactive	inactive		
CCCC(=O)OCOC(=O)C1=C(C)NC(C)=C(C(=O)OC)C1c1cccc(Cl)c1Cl (stereo unspecified)	inactive	inactive		
CC1(C)S[C@@H]2[C@H](NC(=O)COc3ccccc3)C(=O)N2[C@H]1C(=O)O	inactive	inactive		
CCOC(=O)c1c(N)sc2c1CCN(Cc1ccccc1)C2	inactive	inactive		
O=C(O)CCSSCCC(=O)O	inactive	inactive		
c1ccc2cc3c(ccc4ccccc43)cc2c1	inactive	inactive		
C=CC(=O)OCCOC1C2CCC1C1CC=CC12 (stereo unspecified)			9.26% [at 18.9 µM] (inactive)	-3.05% [at 18.9 µM] (inactive)
CCCOCC(C)OCC(C)O (stereo unspecified)	inactive	inactive		
CCC(=O)Nc1ccc(O)cc1	inactive	inactive		
CCCN[C@H]1CCc2nc(N)sc2C1	inactive	inactive		
COC(=O)c1cc(Cl)cc(Cl)c1	inactive	inactive		
